# Screening data (PubChem)
# Lamin A splicing – qHTS Assay for Modulators of Lamin A Splicing | Potency, µM (doses to about 46.1 µM), without a hit: at the top dose ratio change, negative = inhibition, usual class: inhibitors | actives 0.01% (n = 200,000) | HeLa LMNA splicing GFP/RFP minigene ratio, 48 h; active means well fitted inhibition curve with a large enough effect in the signal ratio, with a control signal flat, not every such curve was filed as active; inconclusive means small, poorly fitted or top-dose-only effect, or effect the other way, or a change in a side signal; the % refers to the signal ratio; further: on the % scale 0 is the no-effect control and ±100 the full control effect
#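 S3 HeLa stable clones carrying a lamin A-EGFP splicing minigene plus DsRed2 were seeded at 600 cells/well in Opti-MEM with 2% FBS, pin-dosed and incubated 48 h at 37°C. Acumen cytometry (488 nm) gave the GFP/RFP total-intensity ratio.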
# ALDH1A1 block – qHTS Assay for Inhibitors of Aldehyde Dehydrogenase 1 (ALDH1A1); actives 7.3% (n = 220,000); Purified ALDH1A1, NADH fluorescence, propionaldehyde substrate; AID 1030, 2008; Aldehyde dehydrogenase 1A1 (Homo sapiens), P00352; Potency, µM (top dose mostly 75.3 µM), without a hit: at the highest dose activity, negative = inhibition, usual class: inhibitors;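 further: plate controls were no enzyme wells and a reference inhibitor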
# Target sequence (P00352 whole entry, looked up): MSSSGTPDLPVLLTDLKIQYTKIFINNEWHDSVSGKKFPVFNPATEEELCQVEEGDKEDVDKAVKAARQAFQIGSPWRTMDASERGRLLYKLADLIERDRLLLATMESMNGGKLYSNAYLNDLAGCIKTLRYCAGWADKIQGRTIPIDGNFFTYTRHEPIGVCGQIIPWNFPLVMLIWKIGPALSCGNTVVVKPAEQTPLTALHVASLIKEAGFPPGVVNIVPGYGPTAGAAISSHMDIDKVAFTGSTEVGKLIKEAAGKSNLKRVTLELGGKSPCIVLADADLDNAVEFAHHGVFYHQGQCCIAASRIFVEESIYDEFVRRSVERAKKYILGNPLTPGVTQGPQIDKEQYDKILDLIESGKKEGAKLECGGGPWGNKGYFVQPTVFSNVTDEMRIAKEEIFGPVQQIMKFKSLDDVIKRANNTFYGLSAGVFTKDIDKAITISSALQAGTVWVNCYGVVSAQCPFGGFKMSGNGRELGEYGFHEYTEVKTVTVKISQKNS
# JMJD2E inh – qHTS Assay for Inhibitors of Human Jumonji Domain Containing 2E (JMJD2E); JMJD2E catalytic domain, FDH-coupled NADH fluorescence (FDH is formaldehyde dehydrogenase); Potency, µM (highest dose often 57.1 µM), for the others: top-dose activity change, negative = inhibition, usual class: inhibitors; Lysine-specific demethylase 4E (Homo sapiens), B2RXH2; actives 1.6% (n = 230,000);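 further: 0% = wells with enzyme and -100% = buffer wells without enzyme; nearly all actives have a fitted effect of over 50% in size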
# HPGD inh – qHTS Assay for Inhibitors of HPGD (15-Hydroxyprostaglandin Dehydrogenase). 15-hydroxyprostaglandin dehydrogenase [NAD(+)] (Homo sapiens), P15428. Potency, µM, for inactives: at the highest dose activity change, negative = inhibition, hits mostly inhibitors. purified HPGD, NADH fluorescence kinetic, PGE2 substrate. AID 894, 2007. actives 4.3% (n = 150,000); further: on the % scale 0 is the no-effect control and ±100 the full control effect
# Target sequence (P15428 whole entry, looked up): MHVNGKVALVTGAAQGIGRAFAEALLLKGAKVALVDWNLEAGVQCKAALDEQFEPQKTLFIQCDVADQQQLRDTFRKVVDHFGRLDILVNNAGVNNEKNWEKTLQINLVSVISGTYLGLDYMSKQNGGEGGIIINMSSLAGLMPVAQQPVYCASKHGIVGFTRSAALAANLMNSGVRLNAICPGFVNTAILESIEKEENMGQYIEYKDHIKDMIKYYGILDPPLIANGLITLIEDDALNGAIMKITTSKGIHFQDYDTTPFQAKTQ
#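 20 nM HPGD preincubated 15 min at room temperature with compound in 50 mM Tris-HCl pH 8, 0.01% Tween 20. Started with 1 mM NAD+ and 30 uM prostaglandin E2; NADH fluorescence (360/450 nm) read 5 times over 30-s intervals, last minus first.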
# HTT cytoprotect – qHTS Multiplex Assay to Identify Dual Action Probes in a Cell Model of Huntington: Cytoprotection (ATP). PC12 HTT-Q103 induced, cytoprotection, ATP luminescence, 40 h. Potency, µM (series often up to 56.4 µM), without a hit: cytoprotection (ATP increase), usual class: activators. actives 0.14% (n = 230,000); active means well fitted curve in the direction sought with a large enough effect; inconclusive means small, poorly fitted or top-dose-only effect, or another doubt; inactive means no such curve, though single readings can be large; an effect the other way counts as inactive or inconclusive; further: % of control where 0% means no effect; nearly all actives have a fitted effect of over 45% in size
#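 Huntington model: PC12 line, ecdysone-inducible HTTQ103 exon1–GFP, tebufenozide 100 nM. Test articles in a dose series. Endpoint luminescence from cellular ATP.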
# HTT aggregate – qHTS Multiplex Assay to Identify Dual Action Probes in a Cell Model of Huntington: Aggregate Formation (GFP); Potency, µM (top dose mostly 46.1 µM), for the others: at the top dose activity change, negative = inhibition, hits mostly inhibitors; PC12 HttQ103-GFP aggregates, Acumen cytometry, 40 h; actives 1.1% (n = 220,000); active means well fitted curve in the direction sought with a large enough effect; inconclusive means small, poorly fitted or top-dose-only effect, or another doubt; inactive means no such curve, though single readings can be large; an effect the other way counts as inactive or inconclusive; further: on the % scale 0 is the no-effect control and ±100 the full control effect; nearly all actives have a fitted effect of over 60% in size
#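 Using laser scanning cytometry, GFP-positive aggregates were counted after lysis of PC12 cells induced with 100 nM tebufenozide to express HTT exon 1 Q103–GFP. Compounds were tested in titration.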
# Active calls of the source: *; ? = inconclusive; . = no result given; [ ] = another dose, or the depositor's remark. Rows were chosen to be rich in hits. Some 9.2% of all compounds tested hit in one or more screens of this group. Unless noted, the call rests on the fitted dose curve; in most records, active means well fitted inhibition curve with a large enough effect (not every such curve was filed as active); inconclusive means small, poorly fitted or top-dose-only effect, or another doubt; inactive means no such curve, though single readings can be large or run the other way. Potency means the concentration at half of the fitted maximal effect.
SMILES,Lamin A splicing,ALDH1A1 block,JMJD2E inh,HPGD inh,HTT cytoprotect,HTT aggregate
Cc1ccc2nc(CSc3nnc(Nc4ccccc4C)s3)cc(=O)n2c1,2.1%,?,-11.7%,?,13.8%[10 µM],-7.5%
CN(C)C(=O)n1nnnc1Cc1ccc(-c2ccccc2)cc1,.,1µM*,.,-10.9%,-310.1%,.
C[C@@H](C(=O)NCCc1c[nH]c2ccccc12)[C@H]1C[C@]1(C)[C@H](NC(=O)OCc1ccccc1)c1ccccc1,?,10µM*,-2.6%,-19.2%,10.3%,?
Cc1cc(Cl)ccc1NC(=O)CSc1nnc(Cc2cccs2)n1Cc1ccco1,-16.1%,?,-12.1%,-12.8%,7.0%[10 µM],5.9%
C/C(CCN1CCCCc2nc(C)c(C)cc21)=N\OC[C@@H](C)[C@H](OCc1ccccc1)C(C)C,.,-5.9%[13.5 µM],.,.,-11.5%[10 µM],.
COc1c(C2=CC(=O)N(C)C2=O)c2c(n1C)C(=O)c1ccccc1C2=O,.,-0.1%,-16.2%,-5.6%,14.1µM*,.
CN(C)c1ccc(P(=O)(OC2CCCCC2)C(O)c2ccncc2)cc1 (stereo not given),.,.,22.4µM*,.,30.7%[10 µM],15.8%[9.22 µM]
Cc1occc1C(=O)Nc1ccc(S(=O)(=O)N2CCCC2)cc1,?,?,-2.9%,-12.2%,-20.9%[0.074 µM],3.98µM*
COCCNC(=O)c1cccc(Nc2nc(-c3ccccc3)c3cc(Cl)ccc3n2)c1,?,-10.3%,?,28.2µM*,?,?
COC(=O)c1ccc(Nc2ncnc3c2cnn3C)cc1,1.6%[46 µM],.,.,.,.,.
CN1CCN(c2nc3c(c(=O)n(C)c(=O)n3C)n2CCSc2nnnn2-c2ccccc2)CC1,.,.,0.6%,.,-0.9%[10 µM],-21.0%[9.22 µM]
CCOC(=O)C1CCCN(C2CC(=O)N(c3cccc(C(F)(F)F)c3)C2=O)C1 (stereo not given),-0.9%,8.91µM*,-5.8%,-5.3%,12.5%[10 µM],22.5%
COc1ccccc1NC(=O)Nc1nc(-c2cccnc2)nc2ccccc12,?,7.1%,2.4%,-7.4%,-40.7%,.
O=C(CC1(O)C(=O)N(CCc2ccccc2)c2ccccc21)c1ccco1 (stereo not given),3.7%,?,-1.2%,-6.0%,-6.2%,14.5%
O=C(O)c1ccc(NS(=O)(=O)/C=C/c2ccccc2)cc1O,7.1%,10µM*,?,-21.2%,-0.5%,10.6%
COC(=O)N1CCC2(CCN(Cc3ccc(C#N)cc3)CC2)CC1,.,?,.,-15.8%,4.4%,.
CSc1nncc(/C(C)=N\Nc2ccccc2)n1,10.6%,?,-18.7%,-19.5%,0.8%,9.0%
C(=C\c1ccccc1)/CNCC1CCCO1 (stereo not given),.,25.1µM*,-1.9%,.,-13.5%,-10.8%
CC(CNC(=O)c1nnc(Cc2ccc(F)cc2)o1)c1ccccc1 (stereo not given),6.7%[46 µM],.,.,.,.,.
O=C(Nc1ccccn1)C1CCN(S(=O)(=O)c2cccc3nonc23)CC1,-0.6%,28.2µM*,-0.7%,-16.4%,5.6%,2.4%
Cc1ccc(-c2n[nH]c(=S)n2/N=C/c2c(C)[nH]n(-c3ccccc3)c2=O)cc1,?,-9.7%,?,.,-51.4%,-6.4%
CCOC(=O)N1CCN(C(=O)CCC(=O)N2CCOc3ccc(C)cc32)CC1,5.5%,25.1µM*,-4.0%,.,-28.2%,?
COc1cc(OC)c(C2CC(=O)N3CN(c4ccc(C)cc4)CSC3=C2C#N)cc1OC (stereo not given),2.4%,7.94µM*,?,7.08µM*,-33.7%[0.074 µM],10.4%
CC(C)OP(=O)(OC(C)C)/C(C=O)=N\Nc1ccc([N+](=O)[O-])cc1,.,.,-2.6%,.,13.8%[10 µM],9.9%[9.22 µM]
C=CCSC1=NC(=O)/C(=C/c2cccs2)S1,?,?,5.1%,31.6µM*,26.9%[10 µM],-5.4%
SMILES,Lamin A splicing,ALDH1A1 block,JMJD2E inh,HPGD inh,HTT cytoprotect,HTT aggregate
Cc1ccc(C(=O)N2CCN(Cc3ccc4c(c3)OCO4)CC2)cc1[N+](=O)[O-],.,12.6µM*,-4.5%,.,0.1%,13.9%
CCOC(=O)/C(=C\c1ccc(Cl)cc1)c1nc2sc(C)c(C)c2c(=O)[nH]1,?,25.1µM*,7.5%,22.4µM*,3.1%[10 µM],?
Cc1ccc(N2C(=O)CSC23C(=O)N(CC(=O)NCCc2ccccc2)c2ccccc23)cc1C (stereo not given),-17.7%[46 µM],.,.,.,.,.
O=C(Nc1ccccc1)N1CCCN(Cc2ccccc2F)C1,4.0%[0.0737 µM],2.3%,142.6%,25.1µM*,1.7%,-3.2%
COC(=O)[C@H](C)NC(=O)C/C=C\[C@@H](C)[C@H]1C=C[C@H](O)[C@@H](CO)O1,.,-9.3%[13.5 µM],.,.,-23.7%[10 µM],.
Cc1ccc(NS(=O)(=O)c2cc([N+](=O)[O-])ccc2NNC(=S)Nc2cc(C)ccc2C)c(C)c1,?,2.82µM*,-4.7%,7.94µM*,27.0%[0.074 µM],?
COc1ccccc1-n1cc(CN2CCN(C3CCCCC3)C(CCO)C2)cn1 (stereo not given),5.2%[46 µM],2.6%,4.5%,.,.,.
COc1ccc(S(=O)(=O)NCC(c2cccs2)S(=O)(=O)c2ccccc2)cc1OC (stereo not given),-0.9%[46 µM],.,.,.,.,.
COc1ccc(CN2CCc3c(c(=O)n4ncc(C(=O)N5CCN(c6ccccc6OC)CC5)c4n3C)C2)cc1,-12.4%[46 µM],.,.,.,.,.
CN(C)c1ccc(CNC(=O)C2(C)C=CCN2C(=O)c2ccccc2)cc1 (stereo not given),.,17.8µM*,?,-17.1%,18.5%,.
Cc1cccc(C)c1NC(=S)NCCc1ccc(O)c(O)c1,.,?,1.2%,.,.,13.0%
CC(c1ccncn1)N(C)Cc1nc(-c2ccc(C(F)(F)F)cc2)no1 (stereo not given),.,-85.3%,18.5%,.,-26.4%,-9.9%
CCCCC1=CC2=C(OC(C)=O)C(=O)C(C)(OC(=O)c3ccco3)C(=O)C2=CO1 (stereo not given),.,2.3%,6.4%,-0.7%,14.8%,.
CN(C)c1ccc(/C=N/N2C(=S)SC(C)(C)C2N(O)C(=O)Nc2ccc([N+](=O)[O-])cc2)cc1 (stereo not given),-11.6%,12.6µM*,-1.0%,-11.8%,-25.5%,-31.2%
CCCCn1cc(C(=O)c2cc(Br)ccc2O)cc(C#N)c1=O,?,-5.3%,0.1%,-17.4%,-53.8%,15.8µM*
Cn1nc(C(F)(F)F)c(/C=N/OC(=O)c2ccccc2Cl)c1SCc1ccc(Cl)cc1,5.3%,6.5%,5.3%,-8.3%,-78.1%,?
